In the supplement of paper PMC7830784:

These compounds were tested on Brugia pahangi adult female (assay: IC50 motility inhibition on day 3). Settings: 3 days.
Method: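 Single adult female Brugia pahangi worms in 24-well plates (RPMI-1640, 5% FBS, 37 °C) were treated with 10 µM of each compound from a 2121-drug library (4 replicates; 1% DMSO vehicle and 10 µM auranofin controls). Motility was recorded with WormAssay dark-field imaging, and % inhibition of motility on day 3 is relative to vehicle. IC50 values for selected hits come from a 6-point dilution series (30 to 0.1 µM) fitted in GraphPad Prism.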

SMILES	IC50 motility inhibition on day 3
CC[C@@H](C(=O)[C@@H](C)[C@@H](O)[C@H](C)[C@@H]1O[C@@H]([C@@H](CC)C(=O)O)CC[C@@H]1C)[C@H]1O[C@]2(C=C[C@@H](O)[C@]3(CC[C@@](C)([C@H]4CC[C@](O)(CC)[C@H](C)O4)O3)O2)[C@H](C)C[C@@H]1C [salinomycin]	635 nM
Oc1cccc2cccnc12 [oxyquinoline]	1500 nM
CC(=O)[O][Hg][c]1ccccc1 [phenylmercuric acetate]	179 nM
CCCCCCCCCCCCCCCC[n+]1ccccc1 [cetylpyridinium chloride]	3400 nM
[O-][n+]1ccccc1[S-].[O-][n+]1ccccc1[S-].[Zn+2] [pyrithione zinc]	96.3 nM
C[CH2][Hg][S]c1ccccc1C(=O)[O-].[Na+] [thimerosal]	406 nM
CNC(=O)Oc1ccc2c(c1)[C@]1(C)CCN(C)[C@@H]1N2C [(-)-Physostigmine]	13600 nM
N[C@@H]1C[C@H]1c1ccccc1.N[C@H]1C[C@@H]1c1ccccc1 [tranylcypromine]	6150 nM
C[C@@H]1O[C@@H](O[C@@H]2C=C3CC[C@@H]4[C@H](CC[C@]5(C)[C@@H](c6ccc(=O)oc6)CC[C@]45O)[C@@]3(C)CC2)[C@H](O)[C@H](O)[C@H]1O [proscillaridin]	731 nM
O=c1[nH]c2ccccc2n1C1CCN(CCCC(c2ccc(F)cc2)c2ccc(F)cc2)CC1 [Pimozide]	2520 nM
